Test results reported in PubChem BioAssay (EPA / NIEHS).
Results filed as inconclusive are left out. The source made the active and inactive calls. Rule for the calls: active = hit-call score of the fitted dose curve at least 0.9, where 1 is the maximum; inconclusive = response in the unintended direction; inactive = score below 0.9.

Target: Hepatocyte nuclear factor 4-alpha (Homo sapiens) (UniProt P41235)
Assay: ATG_HNF4a_TRANS: Attagene TRANS-FACTORIAL HepG2 Assay for human Hepatocyte Nuclear Factor 4 alpha (HNF4a) (AID 2282982)
Conditions: HepG2 HNF4a transactivation reporter, mRNA readout
Experimental: ATG_TRANS is a cell-based, multiplexed-readout assay that uses HepG2, a human liver cell line, with measurements taken at 24 hours after chemical dosing in a 24-well plate.ATG_HNF4a_TRANS is one of 30 assay component(s) measured or calculated from the ATG_TRANS assay. It is designed to make measurements of mRNA induction, a form of inducible reporter, as detected with fluorescence intensity signals by Reverse transcription polymerase chain reaction (RT-PCR) and Capillary electrophoresis technology.Data from the assay component ATG_HNF4a_TRANS was analyzed into 1 assay endpoint. This assay endpoint, ATG_HNF4a_TRANS, was analyzed in the positive analysis fitting direction relative to DMSO as the negative control and baseline of activity. Using a type of inducible reporter, measures of mRNA for gain-of-signal activity can be used to understand the reporter gene at the transcription factor-level as they relate to the gene HNF4A. Furthermore, this assay endpoint can be referred to as a primary readout, because this assay has produced multiple assay endpoints where this one serves a reporter gene function. To generalize the intended target to other relatable targets, this assay endpoint is annotated to the nuclear receptor intended target family, where the subfamily is orphan.
Human liver HepG2 cells are transiently transfected with multiple reporter transcription units (MRTUs) in 6-well plates using FuGene 6 reagent (Roche; 3 ml FuGene/1 mg DNA). The MRTU constructs are regulated by a cis-regulating element (promoter). […] A major difference between the CIS and TRANS system is that in CIS activities of endogenous TFs are measured, whereas the TRANS assay evaluates changes in activities of exogenous, chimeric NR-Gal4 proteins. […] At the end of 24 hour incubation, total RNA was isolated using TriZol reagent (Invitrogen). The isolated RNA is then reverse-transcribed using oligo(dT) primer and Mo-MLV reverse transcriptase (Invitrogen) with DNAse I (Ambion) treatment for 30 min. The one-tenth of the produced cDNA was amplified by PCR using Taq DNA polymerase (Invitrogen) and two reporter sequence-specific primers. The PCR products were fluorescently labeled by primer extension with 6-arboxyfluorescein (6-FAM) 5'-labeled reporter sequence-specific primer (2 min at 95 C, 20 s at 68 C and 10 min at 72 C) and these products were digested with 5U of HpaI (New England Biolabs) for 2h at 37 C. The fragments were purified using Qiaquick PCR columns (Qiagen), analyzed on an ABI 3130xL genetic analyzer (Applied Biosystems) with peak positions identified by using a set of X-rhodamine (ROX)-labeled MapMarker1000 molecular weight standards (BioVentures). The raw capillary electrophoresis data was processed using Attagraph software (Attagene).

Chain of Hepatocyte nuclear factor 4-alpha (Homo sapiens) (P41235 whole entry, looked up): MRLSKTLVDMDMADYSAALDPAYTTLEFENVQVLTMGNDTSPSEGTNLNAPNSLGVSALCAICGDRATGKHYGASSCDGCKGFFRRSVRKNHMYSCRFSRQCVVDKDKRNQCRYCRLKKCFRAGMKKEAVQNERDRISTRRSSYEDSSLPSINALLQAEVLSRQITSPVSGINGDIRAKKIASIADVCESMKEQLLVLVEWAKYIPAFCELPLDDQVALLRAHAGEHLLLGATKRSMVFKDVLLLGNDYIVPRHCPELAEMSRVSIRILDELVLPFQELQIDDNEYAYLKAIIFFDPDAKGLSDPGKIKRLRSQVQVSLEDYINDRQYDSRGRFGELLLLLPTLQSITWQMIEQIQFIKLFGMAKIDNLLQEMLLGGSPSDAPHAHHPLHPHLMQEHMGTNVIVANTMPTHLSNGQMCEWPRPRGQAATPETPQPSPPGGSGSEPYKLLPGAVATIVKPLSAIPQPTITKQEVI

| Compound | outcome |
| --- | --- |
| O=CCCCC=O | inactive |
| CCCCOC(=O)CC(CC(=O)OCCCC)(OC(C)=O)C(=O)OCCCC | inactive |
| CC1=CC(=O)/C(=C(/C)O)C(=O)O1 | inactive |
| Cc1occc1C(=O)Nc1ccc(C(=O)N2CCC(F)(F)/C(=C\C(=O)N3CCC(N4CCCCC4)CC3)c3ccccc32)cc1 | inactive |
| O=C(OCCCCCCOC(=O)c1ccccc1)c1ccccc1 | inactive |
| Oc1ccccc1 | inactive |
| c1ccc(C[n+]2cccc3ccccc32)cc1 | inactive |
| CC1(C)NC(=O)N(c2ccc([N+](=O)[O-])c(C(F)(F)F)c2)C1=O | inactive |
| OCCO | inactive |
| Cc1ccc2oc(CN(Cc3ccccc3)C(=O)Nc3c(F)cc(F)cc3F)c(-c3ccc(Cl)cc3)c2c1 | inactive |
| Cc1cn([C@H]2C[C@H](N=[N+]=[N-])[C@@H](CO)O2)c(=O)[nH]c1=O | inactive |
| NCc1cccc(C2CCN(C(=O)c3ccc(C#Cc4ccccc4F)o3)CC2)c1 | inactive |
| O=c1c(-c2ccc(O)cc2)coc2cc(O)cc(O)c12 | inactive |
| CCCOC(=O)c1cc(O)c(O)c(O)c1 | inactive |
| C[C@]12CC[C@@H]3c4ccc(O)cc4CC[C@H]3[C@@H]1CCC2=O | inactive |
| CN1C(=O)CC[C@H]1c1cccnc1 | inactive |
| CCCCCc1ccc(N)cc1 | inactive |
| O=C(O)Cc1cc(I)c(Oc2ccc(O)c(I)c2)c(I)c1 | inactive |
| Cc1cccc2ccccc12 | inactive |
| CCCCOC(=O)c1ccc(O)cc1 | inactive |

| Compound | outcome |
| --- | --- |
| O=C1c2ccccc2C(=O)N1CCc1noc(-c2ccc(CN3CCCCCC3)s2)n1 | inactive |
| CC(O)CC(C)(C)O (centres undefined) | inactive |
| OC12N=C(c3ccccc3)SC1Cc1cc(Cl)ccc12 (centres undefined) | inactive |
| CCCCCCCCCC(=O)O | inactive |
| COc1ccc2cc(S(=O)(=O)N[C@H](CC(=O)N[C@H](Cc3ccc(CN4[C@H](C)CCC[C@@H]4C)cc3)C(=O)N(C)C(C)C)c3ccc4c(c3)OCO4)ccc2c1 | inactive |
| Oc1ccc2ccccc2c1 | inactive |
| CCCCCCCCN(C)CCCCCCCC | inactive |
| CCCCCCCCCCCCO | inactive |
| CCCCCCCCOC(=O)c1cc(O)c(O)c(O)c1 | inactive |
| CCN(CC)C(=O)c1cc(S(=O)(=O)Cc2ccccc2)c(N2CCC(c3ccccc3)CC2)cc1N(CC)CCN(C)C | inactive |
| C[C@]12CC[C@@H]3c4ccc(O)cc4CC[C@H]3[C@@H]1CC[C@H]2O | inactive |
| O=C1O[C@H]([C@@H](O)CO)C(O)=C1O | inactive |
| CCN(Cc1cccc(S(=O)(=O)O)c1)c1ccc(C(=C2C=CC(=[N+](CC)Cc3cccc(S(=O)(=O)O)c3)C=C2)c2ccccc2S(=O)(=O)[O-])cc1 | inactive |
| O=C(Nc1ccc(Cl)cc1)Nc1ccc(Cl)c(Cl)c1 | inactive |
| O=c1[nH]sc2ccccc12 | inactive |
| CC(C)(c1cc(Br)c(O)c(Br)c1)c1cc(Br)c(O)c(Br)c1 | inactive |
| CCCCCCCCCCCC[N+](C)(C)C | inactive |
| CC/C(=C(/CC)c1ccc(O)cc1)c1ccc(O)cc1 | inactive |
| CC[C@@H]1C[C@H](N(Cc2cc(C(F)(F)F)cc(C(F)(F)F)c2)C(C)=O)c2cc(C(F)(F)F)ccc2N1C(=O)OC(C)C | inactive |
